From publication PMC4336329 (PLoS ONE, 2015)
About 14,000 (4.5%) of roughly 310,000 compounds showed an effect of 50% or more. The effect is printed as a negative number. The sample holds strong results, similar compounds and a random draw of the others, so the mix is not that of the screen.

biological target: human ether-à-go-go-related gene (hERG) potassium channel (human, UniProt Q12809); test: primary screen, population patch clamp on CHO cells stably expressing hERG; higher = less effect of the substance
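Further: peak tail current of the secondary pulse compared with the same well before compound.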

Chain of human ether-à-go-go-related gene (hERG) potassium channel (Q12809 whole entry, looked up): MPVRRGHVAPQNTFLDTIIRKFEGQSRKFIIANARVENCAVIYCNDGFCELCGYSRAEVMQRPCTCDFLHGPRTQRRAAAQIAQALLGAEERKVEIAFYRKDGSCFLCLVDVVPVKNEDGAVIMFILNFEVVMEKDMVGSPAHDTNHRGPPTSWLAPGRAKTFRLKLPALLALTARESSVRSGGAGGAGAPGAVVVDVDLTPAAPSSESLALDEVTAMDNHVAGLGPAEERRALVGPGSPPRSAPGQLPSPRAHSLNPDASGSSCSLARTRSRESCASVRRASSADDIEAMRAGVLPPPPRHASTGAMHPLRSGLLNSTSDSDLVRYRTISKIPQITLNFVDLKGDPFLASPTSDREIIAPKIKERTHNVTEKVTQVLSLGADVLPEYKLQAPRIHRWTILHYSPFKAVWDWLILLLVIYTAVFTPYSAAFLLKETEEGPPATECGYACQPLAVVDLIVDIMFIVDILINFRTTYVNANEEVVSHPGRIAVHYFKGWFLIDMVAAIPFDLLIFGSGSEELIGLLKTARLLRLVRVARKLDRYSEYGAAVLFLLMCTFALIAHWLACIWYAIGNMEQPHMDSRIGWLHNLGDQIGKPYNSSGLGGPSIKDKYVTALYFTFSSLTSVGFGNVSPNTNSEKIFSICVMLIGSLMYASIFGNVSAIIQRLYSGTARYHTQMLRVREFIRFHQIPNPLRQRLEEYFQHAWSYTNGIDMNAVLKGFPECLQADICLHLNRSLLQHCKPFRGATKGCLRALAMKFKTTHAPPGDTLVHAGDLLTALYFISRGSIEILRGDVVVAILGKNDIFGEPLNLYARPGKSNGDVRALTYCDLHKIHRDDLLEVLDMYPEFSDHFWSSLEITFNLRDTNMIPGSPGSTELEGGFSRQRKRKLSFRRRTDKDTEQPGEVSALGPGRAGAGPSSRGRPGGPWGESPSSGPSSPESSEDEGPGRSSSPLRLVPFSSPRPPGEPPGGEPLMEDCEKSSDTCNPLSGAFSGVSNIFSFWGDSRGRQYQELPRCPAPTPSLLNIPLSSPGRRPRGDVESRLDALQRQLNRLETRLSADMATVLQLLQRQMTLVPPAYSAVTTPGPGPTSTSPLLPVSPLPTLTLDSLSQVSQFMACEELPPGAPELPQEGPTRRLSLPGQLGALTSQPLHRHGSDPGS

Compound | hERG current change (%, negative = inhibition) at 10uM
Cn1c(CN2CCCC2)nc2cc(NC(=O)c3ccc(Cl)cc3)ccc21 | -82%
COc1ccc(N=C2SCC(c3ccc(C)cc3)=NN2CCO)cc1 | -9.63%
O=C(CCNC(=O)c1ccc([N+](=O)[O-])cc1)Nc1cccc(S(=O)(=O)N2CCCCC2)c1 | -55.2%
COc1cnn(-c2cc(Oc3ccc(C)cc3)ncn2)c(=O)c1Cl | 2.74%
C=CCOc1ccc(/C=C/C(=O)OCC(=O)N(C)CC(=O)Nc2ccc(F)cc2)cc1 | 7.74%
O=C(CC1C(=O)NCCN1CC1CCCCC1)NCc1ccc(F)cc1 (centres unmarked) | -20.3%
CCOC(=O)C(C)Sc1nc2ccccc2c(=O)n1CC1CCCCC1 (centres unmarked) | -10.1%
CS(=O)(=O)N(Cc1ccccc1)c1ccc(C(=O)Nc2cccnc2)cc1 | -5.96%
CCO[C@H]1OC(C(=O)N2CCN(Cc3ccccc3)CC2)=C[C@@H](c2cn(C(C)=O)c3ccccc23)[C@@H]1CCCO | -54%
Cc1ccc(C)c(Cn2c(=O)n(CCCC(=O)NCc3ccco3)c(=O)c3ccccc32)c1 | 0.892%
COc1ccc(-n2c(C)nc3sc4c(c3c2=O)CCCC4)cc1 | -20.3%
CCn1c(N)[n+](CC(=O)Nc2ccc(SC(F)F)cc2)c2ccccc21.[Cl-] | -78.4%
N#Cc1c(-c2ccco2)cc(-c2ccc(F)cc2)nc1N | -2.08%
N#CCCN(Cc1cccnc1)C(=O)Nc1cccc(Cl)c1 | -10.9%
CCN(Cc1ccccc1)c1ccc(/C=N/N=C(N)N)cc1 | -25%
O=c1cc(-c2ccccc2Cl)oc2ccc([N+](=O)[O-])c(O)c12 | 9.93%
Cc1onc(-c2ccccc2)c1-c1csc(N/N=C/c2ccccc2)n1 | 8.79%
CC(=O)Oc1ccc2nc(-c3ccc(Br)o3)oc(=O)c2c1 | 21.5%
Cc1cc(C(=O)Nc2ccccn2)cs1 | 3.35%
Cc1ccc(C)c(N2CCN(CCCc3ccccc3)CC2)c1 | -59.9%
O=C1CC(N2CCN(Cc3ccc(Cl)cc3)CC2)C(=O)N1CCc1ccccc1 (centres unmarked) | -37.4%
Cc1ccc(NC(=O)c2ccc3c(=O)n4c(nc3c2)CCCCC4)cc1F | -24.6%

Compound | hERG current change (%, negative = inhibition) at 10uM
COC(=O)C1=C(C)N(c2cccc(Cl)c2)C(=O)C1 | 9.01%
Cc1ccc(C(=O)c2ccccc2C(=O)O)c(O)c1 | 1.4%
COc1ccc(OC)c(-c2csc(N(Cc3ccco3)C(=O)c3ccco3)n2)c1 | 7.74%
Cc1ccc(Cl)cc1NC(=O)CN1CCN(S(=O)(=O)N2CCC(C)CC2)CC1 | -41.3%
O=[N+]([O-])c1ccc(N2CCCCCC2)c2ncccc12 | 5.54%
O=C(NCCN1C(=O)S/C(=C\c2ccccc2F)C1=O)C1CCN(S(=O)(=O)c2cccs2)CC1 | -57.2%
COCCNC(=O)CSc1nc2cc3c(cc2c(=O)n1Cc1ccco1)OCO3 | -27.4%
CC1CCC(NC(=O)CN2CCC(n3nnc4cc(F)ccc43)CC2)CC1 (centres unmarked) | -58.4%
CCn1c(SCC(=O)Nc2ccc(C)cc2)nc2nc3c(cc2c1=O)CCCC3 | -43.6%
Cc1ccc(-c2cc(C(=O)NCC3CCCO3)c3ccccc3n2)cc1C (centres unmarked) | 12.1%
CCOC(=O)c1c(C)n(C)c2cc(Br)c(O)c(O)c12 | 8.12%
Br.Cc1ccc(C)c(C(=O)Cn2c(NCCO)nc3ccccc32)c1 | 6.12%
Cc1nc2ccccc2c(=O)n1/N=C/c1ccccc1Cl | 12.8%
C=CCn1c(SCC(=O)Nc2ccc3c(c2)OCCO3)nnc1-c1ccccn1 | -28.3%
Cc1cc(N2CCN(c3ccccc3)CC2)n2cc(-c3ccccc3)nc2n1 | -75.3%
COc1cccc(C(=O)NCC2CCN(c3ccc(S(=O)(=O)N4CCOCC4)cc3)CC2)c1 | -22.9%
COc1ccc(OC)c(Nc2cc(C)nc3ccc(C)cc23)c1 | -68.6%
CC1CCN(c2ccccc2NC(=O)c2cc([N+](=O)[O-])ccc2N2CCOCC2)CC1 | -2.63%
CN(CCc1ccccc1)C1CCCN(S(=O)(=O)c2cccc(F)c2)C1 (centres unmarked) | -48.1%
CN1C2CCC1CC(NC(=O)CSCc1ccc(Cl)cc1Cl)C2 (centres unmarked) | -57.4%
Cc1ccsc1/C=N/NC(=O)CNC(=O)c1ccc(S(=O)(=O)N2CCOCC2)cc1 | 2.86%
Cn1c(=O)c2c(nc(CN3CCN(C(=O)c4ccco4)CC3)n2Cc2ccc(F)cc2)n(C)c1=O | -44.8%

Compound | hERG current change (%, negative = inhibition) at 10uM
CCCCn1c(SCC(=O)N2CCCC2)nc2cc(S(N)(=O)=O)ccc21 | 9.3%
CNCc1ccccc1OCc1ccccc1F.Cl | -4.37%
O=C(CSC(=S)N1CCCC1)c1ccccc1 | 4.99%
Cc1cc(C)nc(NC(=O)CSc2nc3ccccc3s2)n1 | 2.88%
CC(=O)c1cc(C(c2csc(C(C)=O)c2)c2csc(C(C)=O)c2)cs1 | -72.6%
COc1ccccc1/C=N/NC(=O)CC(=O)NCc1cccnc1 | 7.63%
CCn1c(SCc2cccc(C)c2)nnc1-c1ccc(C)cc1 | -63.7%
c1ccc(-c2nc(C3CCCCC3)no2)cc1 | -0.00972%
CN(Cc1ccccc1)C(=O)c1nc2ccccn2c1CNCCOc1cccnc1 | -31%
Fc1ccc(-c2nc3ccccn3c2NCc2ccc3c(c2)OCO3)cc1 | -24.3%
CC1CC(C)CN(c2ncnc3c2cnn3C)C1 (centres unmarked) | -69.8%
CCOC(=O)C1(Cc2cccc(F)c2)CCN(C2CCOCC2)CC1 | -63.5%
COc1ccc(C(=O)NCC(=O)OCC(=O)c2ccc3c(c2)NC(=O)CO3)cc1OC | -22%
Cc1cc(C)nc(/N=C(\N)Nc2ccc(S(=O)(=O)Nc3nc(C)cc(C)n3)cc2)n1.Cl | 38%
COCC(=O)Nc1cccc(-c2ccc3nncn3n2)c1 | 9.97%
CCOC(=O)C1CCCN(C(=O)CSc2ccc(NC(C)=O)cc2)C1 (centres unmarked) | 14.9%
COc1ccc(NC(=O)CN2CCCN(S(=O)(=O)c3ccc(F)cc3)CC2)cc1 | -36.5%
CCOc1ccc([N+](=O)[O-])cc1CNCCc1ccccc1.Cl | -45.5%
CC(=O)NCC(O)c1ccc([N+](=O)[O-])cc1 (centres unmarked) | 13.6%
C/C(CC(=O)NCc1ccco1)=N\NC(=O)c1ccc([N+](=O)[O-])cc1Cl | 10.5%
COc1ccccc1C(=O)NCCC(=O)NCc1ccncc1 | -4.37%
